# Reference: PubChem BioAssay
# The source made the active and inactive calls. Unless noted, the rule behind the calls is not given here.
# Key:
# [1] = compounds binding Alexa647 anti-His antibody – biochemical, small-molecule microarray, 635 nm fluorescence, artefact control for SMM control protein annotation, primary screen (AID 1128); conditions: higher = more signal;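 note: score merges feature fluorescence with signal-to-noise for each printed compound spot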
# [2] = system: Human papillomavirus type 1a E7 protein (residues 1-88); assay: HPV1a E7 small-molecule binders, primary screen, biochemical, small-molecule microarray, residues 1-88, 635 nm (AID 1129); conditions: small-molecule microarray binding, fluorescence 635 nm; higher = more signal
# [3] = biological target: Focal adhesion kinase 1 (Homo sapiens) (UniProt Q05397); assay: PTK2 protein binding on printed compound slides – biochemical, small-molecule microarray, 635/667 nm fluorescence, BSA, DTT, primary screen (AID 1130); conditions: 635 nm fluorescence, higher = more signal;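 note: composite of spot emission at 667 nm and signal to noise over triplicate slides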
# [4] = system: Fibrinogen (Alexa647-labelled); assay: Alexa647-fibrinogen binding to printed small molecules – biochemical, small-molecule microarray, 635/667 nm fluorescence, artefact control for SMM control-protein annotation, profiling panel (AID 1131); conditions: fibrinogen-A647 binding fluorescence, higher = more signal;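 note: z-score merges 667 nm fluorescence with per-spot signal-to-noise over triplicate slides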
# [5] = biological target: Follistatin (Homo sapiens) (UniProt P19883); assay: FST protein binding to printed compounds – biochemical, small-molecule microarray, 635/667 nm fluorescence, primary screen (AID 1132); conditions: 635 nm fluorescence, higher = more signal
# [6] = biological target: Fibroblast growth factor 2 (Homo sapiens) (UniProt P09038); assay: basic fibroblast growth factor binding to printed compounds – biochemical, small-molecule microarray, 635/667 nm fluorescence, primary screen (AID 1133); conditions: FGF2, fluorescence 635/667, higher = more signal
# [7] = JC-1 mitochondrial potential readout, lung cancer cells – cell-based, A549, JC-1 fluorescence, basal, 24 h, 100 nL, profiling panel (AID 1138); conditions: higher = more signal;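 note: A549 lung adenocarcinoma cells under basal conditions with no added stimulus; test concentration not given here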
# Lefty1 = Lefty1 protein binding to printed compounds – biochemical, small-molecule microarray, 635/667 nm fluorescence, primary screen (AID 1139); conditions: fluorescence 635/667, higher = more signal
# [8] = system: wheat germ agglutinin (Triticum aestivum), Alexa647-labelled; assay: Alexa647-WGA lectin binding to printed small molecules – biochemical, small-molecule microarray, 635/667 nm fluorescence, artefact control for SMM control-protein annotation, profiling panel (AID 1140); conditions: WGA-A647 binding, 635 nm fluorescence, higher = more signal;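 note: score merges 667 nm feature emission with signal to noise over triplicate slides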
# [9] = biological target: Luciferin 4-monooxygenase (Photinus pyralis) (UniProt P08659); assay: inhibition of purified Photinus pyralis luciferase – biochemical, luminescence, purified enzyme, 2006 set, primary screen (AID 1141); conditions: purified firefly luciferase, SteadyGlo luminescence, 30 min; higher = more signal, called active from +8 up or from −8 down;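 note: cell-free assay with purified firefly luciferase at 100 ng per well in PBS; test concentration not given here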
# [10] = system: Wnt5a (protein binding on small-molecule microarray); assay: small molecules binding Wnt5a protein – biophysical, small-molecule microarray, 635/667 nm fluorescence, primary screen (AID 1142); conditions: 635 nm fluorescence, higher = more signal;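 note: fluorescence read at 667 nm with signal to noise per printed feature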
# [11] = ATP-based viability of Huh7 replicon cells – cell-based, CellTiter-Glo luminescence, basal, 48 h, cytotoxicity control for HCV replication inhibitor project, primary screen (AID 1143); conditions: higher = more signal, called active from +8 up or from −8 down;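 note: Huh7 hepatoma cells carrying a hepatitis C replication reporter with no stimulus; test concentration not given here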
# [12] = Pseudomonas biofilm growth suppression – PAO1 strain, BacTiter-Glo luminescence, LB-PBS, primary screen (AID 1144); conditions: P. aeruginosa PAO1 biofilm, 12 h, higher = more signal
# [13] = basal CRE-LacZ reporter activity in PC12 – cell-based, unstimulated, primary screen (AID 1145); conditions: no forskolin, luminescence, 4.5 h, higher = more signal, called active from +8 up or from −8 down
# [14] = forskolin-driven CRE-LacZ activity in PC12 – cell-based, CRE-LacZ reporter, forskolin-stimulated, primary screen (AID 1146); conditions: luminescence, 4.5 h, higher = more signal, called active from +8 up or from −8 down;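 note: PC12 cells with 6xCRE LacZ reporter stimulated by forskolin 10 µM; beta-galactosidase reporter signal reflecting CREB driven transcription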
# [15] = biological target: Streptavidin (Streptomyces avidinii) (UniProt P22629); assay: compounds binding control protein streptavidin – biophysical, small-molecule microarray, 635/667 nm fluorescence, artefact control for SMM compound annotation, primary screen (AID 1147); conditions: higher = more signal;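 note: signal reflects streptavidin binding to arrayed compounds as a control protein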
# [16] = probe aInhba binding on compound microarray – biochemical, small-molecule microarray, 635/667 nm fluorescence, primary screen (AID 1148); conditions: higher = more signal;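 note: score merges 667nm spot fluorescence with signal-to-noise for antibody binding to printed compounds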
# Torsin-1A (Homo sapiens) [17] = biological target: Torsin-1A (Homo sapiens) (UniProt O14656); assay: TOR1A wild-type binding on microarray – cell lysate, small-molecule microarray, lysate, 635/667 nm, primary screen (AID 1149); conditions: COS7 hTOR1A-WT lysate, 635 nm fluorescence, higher = more signal
# Torsin-1A (Homo sapiens) [18] = biological target: Torsin-1A (Homo sapiens) (UniProt O14656); assay: torsin A mutant lysate binding on microarrays – cell lysate, small-molecule microarray, COS7 lysate, 635/667 nm fluorescence, primary screen (AID 1150); conditions: COS7 hTOR1A mutant lysate, 635 nm fluorescence, higher = more signal;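 note: score pools 667 nm emission and signal to noise measuring lysate protein binding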
# [19] = system: Sonic hedgehog protein (Shh); assay: Sonic hedgehog microarray binding compounds – biochemical, small-molecule microarray, 635/667 nm fluorescence, primary screen (AID 1151); conditions: 635 nm fluorescence, higher = more signal;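 note: Shh protein binding to compounds spotted on small-molecule microarray slides; score combines spot fluorescence intensity with signal-to-noise across triplicate slides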
# Sequence of Follistatin (Homo sapiens) (P19883 whole entry, looked up): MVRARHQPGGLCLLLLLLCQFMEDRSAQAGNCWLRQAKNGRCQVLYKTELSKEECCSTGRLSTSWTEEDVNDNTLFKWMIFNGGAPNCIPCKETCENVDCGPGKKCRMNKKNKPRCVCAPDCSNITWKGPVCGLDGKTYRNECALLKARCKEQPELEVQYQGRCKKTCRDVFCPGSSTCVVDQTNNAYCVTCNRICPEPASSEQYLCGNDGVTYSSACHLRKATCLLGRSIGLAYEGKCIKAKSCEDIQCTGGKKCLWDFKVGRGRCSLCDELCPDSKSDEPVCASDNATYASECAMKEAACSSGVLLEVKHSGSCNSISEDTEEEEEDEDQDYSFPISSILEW
# Sequence of Luciferin 4-monooxygenase (Photinus pyralis) (P08659 whole entry, looked up): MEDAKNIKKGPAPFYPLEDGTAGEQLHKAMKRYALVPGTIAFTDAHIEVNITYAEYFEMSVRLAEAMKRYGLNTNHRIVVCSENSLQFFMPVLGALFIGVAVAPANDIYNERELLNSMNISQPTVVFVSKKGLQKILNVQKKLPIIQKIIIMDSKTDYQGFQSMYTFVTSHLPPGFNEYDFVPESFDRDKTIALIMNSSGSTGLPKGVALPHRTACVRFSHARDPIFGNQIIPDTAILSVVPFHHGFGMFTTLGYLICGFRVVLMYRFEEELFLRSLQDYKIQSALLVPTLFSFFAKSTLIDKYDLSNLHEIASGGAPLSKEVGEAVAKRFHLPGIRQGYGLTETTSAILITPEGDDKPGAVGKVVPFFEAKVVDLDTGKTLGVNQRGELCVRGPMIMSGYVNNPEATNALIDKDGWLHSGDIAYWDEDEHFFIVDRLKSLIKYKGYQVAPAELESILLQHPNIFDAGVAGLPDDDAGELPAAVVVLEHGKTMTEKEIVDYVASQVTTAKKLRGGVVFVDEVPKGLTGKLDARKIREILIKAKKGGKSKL
# Sequence of Fibroblast growth factor 2 (Homo sapiens) (P09038 whole entry, looked up): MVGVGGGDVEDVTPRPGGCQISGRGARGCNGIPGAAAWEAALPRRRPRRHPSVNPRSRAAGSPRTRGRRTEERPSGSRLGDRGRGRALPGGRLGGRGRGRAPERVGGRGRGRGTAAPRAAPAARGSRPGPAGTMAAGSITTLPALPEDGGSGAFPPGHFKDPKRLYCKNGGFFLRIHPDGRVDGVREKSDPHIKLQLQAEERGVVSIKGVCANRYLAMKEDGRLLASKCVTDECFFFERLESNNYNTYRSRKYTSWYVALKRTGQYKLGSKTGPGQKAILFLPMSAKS
# Sequence of Streptavidin (Streptomyces avidinii) (P22629 whole entry, looked up): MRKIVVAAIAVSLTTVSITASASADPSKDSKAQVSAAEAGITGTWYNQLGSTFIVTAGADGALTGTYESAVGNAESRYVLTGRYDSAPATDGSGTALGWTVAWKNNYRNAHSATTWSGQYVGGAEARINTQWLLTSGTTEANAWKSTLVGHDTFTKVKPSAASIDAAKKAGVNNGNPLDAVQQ
# Sequence of Focal adhesion kinase 1 (Homo sapiens) (Q05397 whole entry, looked up): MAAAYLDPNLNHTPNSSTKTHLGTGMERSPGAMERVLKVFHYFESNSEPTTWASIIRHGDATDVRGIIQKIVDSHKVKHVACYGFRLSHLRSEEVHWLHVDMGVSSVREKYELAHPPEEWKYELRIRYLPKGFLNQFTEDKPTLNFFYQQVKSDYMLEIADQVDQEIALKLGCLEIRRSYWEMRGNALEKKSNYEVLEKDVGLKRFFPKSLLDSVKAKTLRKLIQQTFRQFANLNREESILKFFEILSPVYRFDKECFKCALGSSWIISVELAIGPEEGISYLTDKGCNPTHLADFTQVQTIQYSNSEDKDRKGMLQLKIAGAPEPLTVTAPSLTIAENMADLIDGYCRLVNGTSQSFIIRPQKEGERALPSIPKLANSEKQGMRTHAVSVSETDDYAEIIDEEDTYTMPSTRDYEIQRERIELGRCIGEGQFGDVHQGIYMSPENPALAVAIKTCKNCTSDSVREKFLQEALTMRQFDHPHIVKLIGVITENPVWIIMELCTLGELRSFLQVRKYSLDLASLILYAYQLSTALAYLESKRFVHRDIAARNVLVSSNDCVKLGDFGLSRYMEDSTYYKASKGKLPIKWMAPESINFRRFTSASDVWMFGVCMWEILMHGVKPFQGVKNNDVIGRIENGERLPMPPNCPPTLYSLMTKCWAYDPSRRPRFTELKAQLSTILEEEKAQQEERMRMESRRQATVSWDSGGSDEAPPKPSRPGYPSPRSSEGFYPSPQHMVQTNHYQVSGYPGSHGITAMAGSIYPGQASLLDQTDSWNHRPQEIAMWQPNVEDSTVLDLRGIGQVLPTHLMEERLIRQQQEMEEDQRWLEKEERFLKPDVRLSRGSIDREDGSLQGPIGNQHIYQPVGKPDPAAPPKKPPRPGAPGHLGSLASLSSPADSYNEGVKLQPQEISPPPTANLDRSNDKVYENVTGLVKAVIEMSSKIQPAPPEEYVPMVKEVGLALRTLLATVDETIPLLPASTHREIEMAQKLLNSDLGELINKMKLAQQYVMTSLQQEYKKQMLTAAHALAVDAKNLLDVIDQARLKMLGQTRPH
# Sequence of Torsin-1A (Homo sapiens) (O14656 whole entry, looked up): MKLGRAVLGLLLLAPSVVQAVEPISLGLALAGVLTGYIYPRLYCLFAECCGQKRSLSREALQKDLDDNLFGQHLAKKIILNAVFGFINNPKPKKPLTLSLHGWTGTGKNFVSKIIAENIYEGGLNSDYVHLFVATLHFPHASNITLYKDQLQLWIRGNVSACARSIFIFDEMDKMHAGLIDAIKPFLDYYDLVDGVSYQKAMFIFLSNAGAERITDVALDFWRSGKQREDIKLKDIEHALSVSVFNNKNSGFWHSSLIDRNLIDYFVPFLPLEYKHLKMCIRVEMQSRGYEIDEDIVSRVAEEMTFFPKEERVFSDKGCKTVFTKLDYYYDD
Structure (SMILES),composite z-score [1],composite z-score [2],composite z-score [3],composite z-score [4],composite z-score [5],composite z-score [6],z-score [7],composite z-score (Lefty1),composite z-score [8],z-score [9],composite z-score [10],z-score [11],z-score [12],z-score [13],z-score [14],composite z-score [15],composite z-score [16],composite z-score (Torsin-1A (Homo sapiens) [17]),composite z-score (Torsin-1A (Homo sapiens) [18]),composite z-score [19]
C=CCC(OC(C)=O)[C@@H]1[C@@H](N(Cc2cc3ccccc3o2)C(=O)c2cccc3ccccc23)c2cc(OCCCO)ccc2N1C(=O)c1ccc2ccccc2c1 (stereo not given in full),-0.0596,-0.566,0.11,-0.262,0.65,0.133,-0.0697,0.203,-0.0449,0.131 (inactive),0.316,-0.928 (inactive),0.26 (inactive),3.85 (inactive),0.0746 (inactive),0.0823,-0.0791,0.523,0.132,0.198
Cc1ccc(F)cc1S(=O)(=O)N[C@@H]1CCN(Cc2ccc3c(c2)OCO3)C1,-0.146,-0.844,-0.226,0.125,0.491,0.279,1.32,0.236,-0.0476,-0.391 (inactive),-0.212,-1.51 (inactive),-0.455 (inactive),1.22 (inactive),-0.714 (inactive),-0.194,-0.128,0.241,0.0733,-0.0547
Cc1ccc(S[C@]2(C(=O)NCCN3CCOCC3)CC(=O)N(C3CCCCC3)[C@@H]2c2ccc(CO)cc2I)cc1,0.893,1.2,1.14,0.926,0.972,0.236,1.23,1.21,0.977,0.827 (inactive),0.328,-2.19 (inactive),-0.435 (inactive),-0.231 (inactive),0.341 (inactive),1.24,-0.117,0.383,1.15,1.94
COCCOC(=O)N1C(=O)[C@@]2(c3cc(C#CCC(C(=O)OC)C(=O)OC)ccc31)[C@H](C(=O)N1CCc3cc(OC)c(OC)cc3C1)[C@H]1C(=O)O[C@H](c3ccccc3)[C@H](c3ccccc3)N1[C@@H]2c1ccc(O)cc1,1.82,1.21,0.221,0.787,1.36,1.59,-0.132,1.11,1.05,1.01 (inactive),0.44,-0.607 (inactive),0.0314 (inactive),0.0653 (inactive),-0.572 (inactive),0.286,0.134,1.32,0.864,1.9
COCC(=C=CC[C@@H](O)c1ccc(OCCO)cc1)C[C@@H](O)COCc1ccccc1,1.29,0.893,0.106,-0.262,1.34,1.41,0.974,1.01,0.904,-1.7 (inactive),1.05,-0.959 (inactive),-0.498 (inactive),10.3 (active),-0.487 (inactive),-0.223,0.0345,0.681,1.43,1.54
CN(C)C(=O)[C@]1(Cc2ccccc2CN=[N+]=[N-])N=C(c2ccc(OCCCO)cc2)O[C@@H]1c1ccccc1N=[N+]=[N-],0.266,1.23,0.977,1.02,1.18,-0.0347,0.568,-0.136,1.12,-9.41 (active),0.397,-3.07 (inactive),-0.406 (inactive),-0.79 (inactive),-0.969 (inactive),1.34,0.177,0.0095,0.25,-0.946
COCCOC(=O)N1C(=O)[C@@]2(c3cc(C#CCCO)ccc31)[C@H](c1ccccc1OCCO)N1[C@H](c3ccccc3)[C@H](c3ccccc3)OC(=O)[C@H]1[C@@H]2C(=O)N1CCc2cc(OC)c(OC)cc2C1,1.86,1.22,0.405,0.869,1.14,1.25,-0.0868,0.786,0.546,-1.26 (inactive),0.318,-1.07 (inactive),0.609 (inactive),1.72 (inactive),0.385 (inactive),0.321,-0.0448,1.17,1.18,1.2
COc1ccc(CC[C@H](O)c2cccc(OCC(=O)OC(C)(C)C)c2)cc1,0.697,1.01,0.464,1.04,1.02,0.625,0.383,1.01,0.906,0.275 (inactive),0.42,-3.93 (inactive),-0.0717 (inactive),0.595 (inactive),-0.251 (inactive),1.77,0.156,0.584,0.977,1.37
COc1cc2c(cc1O)C(c1ccc(CN3CCCC3)cc1)N(Cc1cccc(OC(F)(F)F)c1)CC2 (stereo not given),1.67,0.879,-0.425,0.406,1.22,0.476,-2.01,0.242,0.625,-1.37 (inactive),-0.0324,-5.42 (inactive),1.15 (inactive),0.0924 (inactive),0.248 (inactive),0.0307,-0.15,0.47,1.13,0.345
COCCCN1C(=O)[C@@]2(Cc3ccccc31)c1ccccc1C(=O)N(Cc1ccccc1OC)[C@H]2c1ccc(CO)cc1,-1.44,-0.717,-0.725,0.0715,-1.07,-0.665,0.0581,-0.566,-0.0303,-0.522 (inactive),-0.0515,0.532 (inactive),0.53 (inactive),0.0279 (inactive),1.2 (inactive),-0.111,-0.108,-0.596,-0.274,0.0923
